SW480 rereplic = A quantitative high throughput screen for small molecules that induce DNA re-replication in SW480 colon adenocarcinoma cells; AID 624297, 2012; 340,000 compounds, 1.8% hits; SW480 DNA re-replication, Hoechst DNA content imaging, 48 h; Potency, µM (doses to about 46.1 µM), for the others: top-dose re-replication activation, hits mostly activators; also: % of control where 0% means no effect; nearly all actives have a fitted effect of over 55% in size
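Hoechst fluorescence of nuclei (405 nm excitation, 500-530 nm emission) measured by plate-scanning imager after 48 hr compound exposure at 37 C; re-replication scored as increased number of nuclei with elevated intensity.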
ALOX12 inh = Primary qHTS assay for inhibitors of human arachidonate 12S-lipoxygenase (ALOX12): Round 2. Polyunsaturated fatty acid lipoxygenase ALOX12 (Homo sapiens), P18054. purified 12hLO, xylenol orange hydroperoxide absorbance. Potency, µM (top dose mostly 108 µM), inactives show at the highest dose activity change, negative = inhibition, usual class: inhibitors. 580,000 compounds, 1.1% hits. AID 1671190, 2021; also: % is scaled to controls: 0 for no effect and ±100 for the full control effect
Target sequence (P18054 whole entry, looked up): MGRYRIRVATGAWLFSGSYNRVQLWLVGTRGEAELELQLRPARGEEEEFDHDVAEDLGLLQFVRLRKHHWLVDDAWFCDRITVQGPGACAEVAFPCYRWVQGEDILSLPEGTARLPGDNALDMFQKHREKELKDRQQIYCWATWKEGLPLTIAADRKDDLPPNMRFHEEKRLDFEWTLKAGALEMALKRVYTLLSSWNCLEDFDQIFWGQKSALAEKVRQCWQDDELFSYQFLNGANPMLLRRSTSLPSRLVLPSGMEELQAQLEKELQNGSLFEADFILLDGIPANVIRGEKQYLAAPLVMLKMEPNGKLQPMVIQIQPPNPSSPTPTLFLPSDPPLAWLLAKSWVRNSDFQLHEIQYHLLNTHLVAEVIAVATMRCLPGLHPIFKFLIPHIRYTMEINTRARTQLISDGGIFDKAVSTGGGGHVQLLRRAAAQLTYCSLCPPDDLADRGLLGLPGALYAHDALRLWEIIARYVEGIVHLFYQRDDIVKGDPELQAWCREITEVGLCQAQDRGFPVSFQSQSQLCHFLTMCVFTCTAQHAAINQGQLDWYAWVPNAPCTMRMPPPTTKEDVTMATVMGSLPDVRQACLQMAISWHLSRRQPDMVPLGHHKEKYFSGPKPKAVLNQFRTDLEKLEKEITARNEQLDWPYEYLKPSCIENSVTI
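Purified human 12hLO at 150 nM in 25 mM Hepes, 0.01% Triton X-100, pH 7.0, preincubated 15 min at room temperature with compound. Reaction started with 40 uM arachidonic acid, 30 min at room temperature. Hydroperoxide measured by Fe-xylenol orange, 573/405 nm absorbance ratio.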
PINK1 modulator = A Quantitative High throughput Screen to Identify Chemical Modulators of PINK1 Expression; PINK1 immunofluorescence, high-content cytometry, 24 h; Potency, µM (doses to about 76.6 µM), inactives show at the top dose activation (PINK1 increase), actives largely listed as activators; 410,000 compounds, 0.2% hits; active = well fitted activation curve with a large enough effect; inconclusive = small, poorly fitted or top-dose-only effect; cell line not stated here; also: % of control where 0% means no effect; nearly all actives have a fitted effect of over 65% in size
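Readout is PINK1 immunofluorescence, quantified alongside mitochondrial, cell and nuclear markers by laser-scanning microplate cytometry. Cells from a stable line were exposed to compound titrations (5 concentrations) for 24 hours, with CCCP controls.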
KB-3-1 tox = qHTS assay for MDR1-selective chemotherapeutics: Primary screen using the parental adenocarcinoma cell KB-3-1; Potency, µM (titrated, usually from 46.1 µM), most hits filed as cytotoxic; 400,000 compounds, 1.4% hits; KB-3-1 viability, CellTiter-Glo ATP luminescence, 72 h; also: % is scaled to controls: 0 for no effect and ±100 for the full control effect; nearly all actives have a fitted effect of over 60% in size
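Cytotoxicity in the drug-sensitive parental line KB-3-1 was scored as loss of CellTiter-Glo luminescence following 72 h incubation with compound. Values come from curve fitting of normalized concentration-response data.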
MCF10A rerep = A quantitative high throughput screen for small molecules that induce DNA re-replication in MCF 10a normal breast cells; MCF 10A DNA re-replication, Hoechst nuclear intensity, 48 h; Potency, µM (highest dose often 46.1 µM), inactives show at the top dose activity, positive = re-replication, hits mostly activators; 350,000 compounds, 2.9% hits; also: % of control where 0% means no effect; nearly all actives have a fitted effect of over 50% in size
KB-V1 MDR tox = qHTS assay for MDR1-selective chemotherapeutics: Primary screen using the drug-selected MDR subline cells KB-V1. KB-V1 MDR cells viability, CellTiter-Glo, 72 h. Potency, µM (top dose mostly 46.1 µM), usual class: cytotoxic. 400,000 compounds, 3.4% hits; also: % is scaled to controls: 0 for no effect and ±100 for the full control effect; nearly all actives have a fitted effect of over 60% in size
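Cells of the MDR subline KB-V1 are plated, dosed with compound at multiple concentrations, and incubated 72 h at 37 degrees C; CellTiter-Glo is then added and luminescence read after 10 min.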
* = called active by the depositor; i = inactive; ? = inconclusive; · = no result shown; [ ] = dose if it differs, or a comment. Only some compounds are listed: those with a hit (about 5.8% of all), similar ones and a draw of the others. Unless noted, calls follow the shape of the dose curve; as a rule, active = well fitted curve in the direction sought with a large enough effect; inconclusive = small, poorly fitted or top-dose-only effect, or another doubt; inactive = no such curve, though single readings can be large; an effect the other way counts as inactive or inconclusive. Potency is read from the fitted curve at half-maximal effect.

SMILES	SW480 rereplic	ALOX12 inh	PINK1 modulator	KB-3-1 tox	MCF10A rerep	KB-V1 MDR tox
CCCCN(C(=O)c1ccc([N+](=O)[O-])s1)c1c(N)n(CC(C)C)c(=O)[nH]c1=O	13%	?	3%	i	10%	i
CCCCOc1ccc(CSC2=NCCN2)cc1[N+](=O)[O-]	?	-2%	7%	?	21µM*	?
O=C(O)COc1ccccc1/C=C1\SC(=Nc2ccc(F)cc2)N(c2ccc(F)cc2)C1=O	?	-8%	1%	i	6.5µM*	?
CCOc1cc(C(=O)O)ccc1OCc1ccccc1	·	-25%	·	·	·	·
CC(C(=O)N(C)CC(=O)Nc1ccccc1C(F)(F)F)N(C)Cc1ccccc1Br (configuration not stated)	·	-4%	·	·	·	·
CCCOc1ccc2cc(C(=O)NCc3ccccc3)c(=O)oc2c1	5%	-5%	8%	i	23µM*	i
Cc1c(Cl)cccc1NC(=S)NCCc1ccc(Cl)cc1	13µM*	25µM*	?	?	16%	i
COc1ccc(C2c3ccc4ccccc4c3Oc3ncn(CCN(C)C)c(=N)c32)cc1 (configuration not stated)	?	0%	-2%	?	21µM*	?
COc1ccc(-c2cc(N3CCCC(NC(=O)c4ccc5ncccc5c4)C3)n[nH]2)cc1 (configuration not stated)	·	2%	·	·	·	·
O=c1[nH]c(=S)ccn1C1OC(CO)C(O)C1O (configuration not stated)	-2%	-16%	3%	9.2µM*	?	?
O=S(=O)(Nc1cc(Sc2cccc3cccnc23)c(O)c2ccccc12)c1ccccc1	8.2µM*	?	·	·	23µM*	·
CCCN1CCCc2cc(CN)ccc21	?	?	?	i	13µM*	i
O=C(NNC(=O)c1cccc2ccccc12)c1ccccc1O	7.3µM*	·	-1%	?	-41%	i
COc1ccc(/C=N/NC(=O)CCC(=O)Nc2ccccc2)cc1OC	18%	5%	2%	i	15%	i
O=C(Cn1nc(N2CCN(c3ccccc3)CC2)ccc1=O)Nc1ccc(F)c(Cl)c1	·	-22%	·	·	·	·
Cc1ccc(NC(=O)c2ccccc2Oc2ccccc2)cc1S(=O)(=O)N(C)C	·	-6%	·	·	·	·
Cc1nonc1OCC(C)(COc1nonc1C)NC(=O)c1ccccc1	0%	-9%	?	i	7%	18µM*
COc1ccc(C(=O)N2CCC3(CC2)CC(O)CCO3)cc1F (configuration not stated)	·	27%	·	·	·	·
Cc1ccc2nc(C)c(C(=O)NC(C)c3ccccc3)cc2c1 (configuration not stated)	·	28%	·	·	·	·
COc1cccc(-n2nnnc2SCC(=O)N2CCCc3ccccc32)c1	12µM*	17%	-4%[38.3 µM]	i	?	i
CCc1ccc(N2CC(C(=O)Nc3ccc(C)c(S(=O)(=O)N4CCOCC4)c3)CC2=O)cc1 (configuration not stated)	0%	-4%	-2%	i	1%	23µM*
O=C(NCCn1cccc1-c1nc(-c2ccc3c(c2)OCO3)no1)c1ccc2c(c1)OCO2	·	30%	·	·	·	·
Cc1ccc(Nc2ccc(S(N)(=O)=O)cc2[N+](=O)[O-])cc1	·	-51%	·	·	·	·
Cc1ccc(CSC(Nc2ccc(F)cc2)=C(C#N)C#N)cc1	?	?	?	?	13µM*	13µM*
CCCN(C)C[C@@H]1OCCCC[C@@H](C)Oc2ccc(NC(=O)c3ccccc3)cc2C(=O)N([C@H](C)CO)C[C@@H]1C	·	-3%	9%	4.6µM*	·	i
SMILES	SW480 rereplic	ALOX12 inh	PINK1 modulator	KB-3-1 tox	MCF10A rerep	KB-V1 MDR tox
Cc1ccccc1-c1noc(CSc2nc3cc4c(cc3c(=O)n2Cc2ccco2)OCO4)n1	·	-3%	·	·	·	·
Cc1cc(C)n(CC(O)Cn2c3ccccc3c3ccccc32)n1 (configuration not stated)	6%	-13%	0%	i	?	i
CCOc1ccc(C(=O)Nc2nc3ccccc3[nH]2)cc1OCC	2%	?	7%	?	18%	5.2µM*
O=C(NCCc1nc2ccccc2[nH]1)c1ccc([N+](=O)[O-])cc1	?	23%	-1%	i	-7%	i
CC(C)CC(=O)/C=C/n1c(=S)oc2ccccc21	8.2µM*	10%	?	?	3.7µM*	?
Cc1ccc2[nH]c(C)cc(=S)c2c1	21µM*	-21%	-2%	?	23µM*	?
O=C(/C=C/c1ccc(F)cc1)NCCc1ccccn1	·	29%	·	·	·	·
N#C/C(=C\c1ccc(-c2ccc(Cl)cc2Cl)o1)c1nc2ccccc2[nH]1	·	11µM*	·	·	·	·
CN(C)/C=N/c1c(C#N)cnn1-c1ccc(C(F)(F)F)cn1	18%	-1%[57.4 µM]	-2%[38.3 µM]	i	15µM*	i
c1cncc(CNc2ncnc3ccc(-c4ccc5c(c4)OCO5)cc23)c1	-10%	-10%	1%	i	-11%	i
CCN(C(=O)COC(=O)Cc1sc(N)nc1-c1ccc(C)cc1)c1cccc2ccccc12	·	-2%	·	·	·	·
CCC(C)c1ccc(NC(=O)C2CCCN(c3ncccn3)C2)cc1 (configuration not stated)	18%	0%	·	10µM*	?	7.9µM*
O=C1c2ccccc2C(=O)N1CCCc1c[nH]c2ccccc12	26%	-9%	-1%	i	?	21µM*
CC(C)(C)C(=O)NCCCC(=O)NC1CCCC1	·	-8%	·	·	·	·
CCn1cnc2c1c(=O)n(CC(=O)Nc1ccc(C)c(F)c1)c(=O)n2Cc1ccccc1	·	-75%	·	·	·	·
O=C(c1ccccc1)c1ccc(OCc2ccc(-c3ccccc3)cc2)cc1	·	-30%	·	·	·	·
CC(C)NC(=S)N/N=C1\CC2CC=CC12 (configuration not stated)	·	-22%	·	·	·	·
Cc1ccc(NS(=O)(=O)c2cc(NC(=O)C(C)Oc3ccccc3)ccc2C)c(C)c1 (configuration not stated)	2%	-1%	?	?	23%	18µM*
CCN(CC)CCn1c(=N)n(CCOc2ccccc2)c2ccccc21	11µM*	8%	10%[38.3 µM]	?	24%	i
Clc1ccc(-c2c[n+]3c(n2-c2ccccc2)SCC3)cc1	-1%	-10%	-1%	15µM*	5%	i
CN(C)C(=O)c1cccc(NC(=O)c2ccc(-c3ccccc3)cc2)c1	·	4%	·	·	·	·

Source: PubChem BioAssay (National Center for Advancing Translational Sciences (NCATS))
